A selection: hits, their analogues and other compounds. The true share with any hit is near 9%.
HPGD inh = blocks human HPGD enzyme activity | purified HPGD, NADH fluorescence kinetic, PGE2 substrate | Potency, µM, for the others: at the top dose activity change, negative = inhibition, usual class: inhibitors | actives 4.3% (n = 150,000) | AID 894; active means well fitted inhibition curve with a large enough effect, not every such curve was filed as active; inconclusive means small, poorly fitted or top-dose-only effect, or another doubt; inactive means no such curve, though single readings can be large or run the other way; further: on the % scale 0 is the no-effect control and ±100 the full control effect
Target sequence (P15428 whole entry, looked up): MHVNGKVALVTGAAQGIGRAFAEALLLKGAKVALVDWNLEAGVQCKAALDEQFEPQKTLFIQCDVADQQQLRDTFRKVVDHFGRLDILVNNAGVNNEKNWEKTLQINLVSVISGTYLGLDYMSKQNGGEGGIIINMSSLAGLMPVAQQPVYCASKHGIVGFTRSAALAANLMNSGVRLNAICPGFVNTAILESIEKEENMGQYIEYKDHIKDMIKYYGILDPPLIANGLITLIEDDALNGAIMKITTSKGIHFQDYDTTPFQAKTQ
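NADH formation kinetics: reaction with 30 uM PGE2 and 1 mM NAD+ (final), 20 nM enzyme, Tris-HCl pH 8 with Tween 20, after 15 min compound preincubation at room temperature. Fluorescence change, last versus first of five reads.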
LMNA splice mod = modulators of lamin A splicing | Potency, µM (titrated, usually from 46.1 µM), for the others: at the top dose ratio change, negative = inhibition, usual class: inhibitors | HeLa LMNA splicing GFP/RFP minigene ratio, 48 h | actives 0.01% (n = 200,000); active means well fitted inhibition curve with a large enough effect in the signal ratio, with a control signal flat, not every such curve was filed as active; inconclusive means small, poorly fitted or top-dose-only effect, or effect the other way, or a change in a side signal; the % refers to the signal ratio; further: on the % scale 0 is the no-effect control and ±100 the full control effect
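S3 HeLa cells stably expressing lamin A-EGFP splicing minigene plus DsRed2, 600 cells/well, 48 h compound exposure at 37C. Laser-scanning cytometry; analysed as GFP (500-530 nm)/RFP (575-640 nm) total intensity ratio; 0.5% DMSO vehicle.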
HTT aggregate = reduces HttQ103-GFP aggregates in PC12 cells | Potency, µM (series often up to 46.1 µM), inactives show top-dose activity change, negative = inhibition, usual class: inhibitors | PC12 HttQ103-GFP aggregates, Acumen cytometry, 40 h | actives 1.1% (n = 220,000); further: on the % scale 0 is the no-effect control and ±100 the full control effect; nearly all actives have a fitted effect of over 60% in size
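Aggregate formation scored by laser-scanning cytometer (488 excitation, 500–530 emission) in lysed PC12 cells expressing Q103-GFP after 100 nM tebufenozide induction; library tested in dose series, with ATPLite reagent added in the multiplex.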
HTT cytoprotect = cytoprotection in Huntington HTT-Q103 PC12 cell model; PC12 HTT-Q103 induced, cytoprotection, ATP luminescence, 40 h; Potency, µM (highest dose often 56.4 µM), for the others: cytoprotection (ATP increase), usual class: activators; actives 0.14% (n = 230,000); AID 1471; further: % of control where 0% means no effect; nearly all actives have a fitted effect of over 45% in size
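Stable PC12 Q103-GFP cells in serum-supplemented, phenol red-free DMEM; induction by tebufenozide at 100 nM final; compound dose series; cell viability quantified luminescently from ATP.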
Luc counter = Kinase-Glo luciferase inhibition (counter-screen); AID 1379; actives 0.28% (n = 200,000); Potency, µM (series often up to 38.3 µM), inactives show at the highest dose activity change, negative = inhibition, actives largely listed as inhibitors; Kinase-Glo luciferase, ATP luminescence, 8 min; Q27757; further: on the % scale 0 is the no-effect control and ±100 the full control effect; nearly all actives have a fitted effect of over 60% in size
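Kinase-Glo luciferase light output from ATP and luciferin was measured with 10 uM ATP, within the enzyme's linear range. Buffer: 50 mM imidazole pH 7.2, 50 mM KCl, 7 mM MgCl2, 0.01% Tween 20, 0.05% BSA; luminescence read after 8 min at ambient temperature.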
ALDH1A1 block = inhibitors of human aldehyde dehydrogenase 1A1; P00352; Purified ALDH1A1, NADH fluorescence, propionaldehyde substrate; Potency, µM (titrated, usually from 75.3 µM), inactives show at the highest dose activity, negative = inhibition, most hits filed as inhibitors; actives 7.3% (n = 220,000); AID 1030; active means well fitted inhibition curve with a large enough effect, not every such curve was filed as active; inconclusive means small, poorly fitted or top-dose-only effect, or another doubt; inactive means no such curve, though single readings can be large or run the other way;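 further: plate controls were no enzyme wells and a reference inhibitor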
Target sequence (P00352 whole entry, looked up): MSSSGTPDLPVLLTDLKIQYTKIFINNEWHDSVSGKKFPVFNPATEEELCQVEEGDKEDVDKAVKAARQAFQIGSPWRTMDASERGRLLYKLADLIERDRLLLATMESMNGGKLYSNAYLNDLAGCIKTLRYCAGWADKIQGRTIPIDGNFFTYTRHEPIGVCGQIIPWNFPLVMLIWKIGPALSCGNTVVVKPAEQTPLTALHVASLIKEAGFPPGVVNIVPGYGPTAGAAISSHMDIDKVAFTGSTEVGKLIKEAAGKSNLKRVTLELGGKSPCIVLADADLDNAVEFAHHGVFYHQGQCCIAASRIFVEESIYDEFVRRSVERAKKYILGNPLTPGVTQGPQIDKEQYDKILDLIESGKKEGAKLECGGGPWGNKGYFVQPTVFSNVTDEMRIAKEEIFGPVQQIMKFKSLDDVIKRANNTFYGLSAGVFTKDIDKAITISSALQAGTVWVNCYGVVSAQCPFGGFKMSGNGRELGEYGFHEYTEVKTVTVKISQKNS
Active calls of the source: *; ? = inconclusive; . = no result given; [ ] = dose if it differs, or a comment. Unless noted, the call rests on the fitted dose curve; in most records, active means well fitted curve in the direction sought with a large enough effect; inconclusive means small, poorly fitted or top-dose-only effect, or another doubt; inactive means no such curve, though single readings can be large; an effect the other way counts as inactive or inconclusive. Potency means the concentration at half of the fitted maximal effect.

SMILES | HPGD inh | LMNA splice mod | HTT aggregate | HTT cytoprotect | Luc counter | ALDH1A1 block
N#CNC(=Nc1cccc(Cl)c1)Oc1ccccc1 | . | . | -3%[9.22 µM] | 11%[10 µM] | . | .
Cc1ccc(C(=O)Nc2cccc([N+](=O)[O-])c2)cc1S(=O)(=O)Nc1ccc(C(=O)O)cc1 | . | . | 23% | -13% | 10% | ?
CCOc1ccc(Br)cc1/C=N/O | 11µM* | 7% | 4% | -4% | 10% | -1%
O=C(NCCc1c[nH]c2ccccc12)c1ccc(-n2cnnn2)cc1 | -14% | -8% | 14% | -11%[10 µM] | -2% | -1%
Nc1nnc(C(c2ccccc2)c2ccccc2)s1 | 0% | -5% | 2% | 8% | 0% | ?
O=C(NC(=S)N1CCN(c2ccc(Cl)cc2[N+](=O)[O-])CC1)c1cccs1 | -27% | ? | -5% | 4%[10 µM] | 6% | 7.9µM*
CSc1nc2ccc(NS(=O)(=O)c3ccc4c(c3)OCCO4)cc2s1 | -22% | ? | 8.9µM* | 11%[10 µM] | 0% | -3%
CC(C)(C)N1C(=O)c2ccc(C(=O)NCc3ccco3)cc2C1=O | -14% | 10% | -8% | -13% | -3% | 8.9µM*
CCOC(=O)c1c(N)sc(C)c1-c1ccccc1 | 25µM* | . | . | -91% | -2%[39.9 µM] | ?
COCc1cc([C@@H]2C[C@H]3CN(c4ccccc4)C(=O)[C@]34CCCN24)ccc1OC | . | . | 32µM* | -134% | 4% | 13%
Cc1cc(C)cc(-n2nnnc2SCC(=O)Nc2cccc(NC(=O)c3ccco3)c2)c1 | -5% | ? | 12% | -9% | -6% | ?
CN(C)S(=O)(=O)c1cccc(NC(=O)c2cc3ccccc3o2)c1 | -10% | ? | 20% | -12% | -2% | ?
NC(=O)CN1CCCN(S(=O)(=O)c2ccc(Br)cc2)CC1 | -12% | 17% | -2% | 0% | -3% | ?
COc1ccc(CN(C2CCCCC2C)S(=O)(=O)c2ccc(S(=O)(=O)N(C)C)cc2)cc1OC (configuration not stated) | -13% | ? | 4% | 28%[10 µM] | 6% | 3.5µM*
Cc1onc(-c2ccccc2)c1-c1csc(COc2ccccc2)n1 | . | . | -1%[9.22 µM] | 17%[10 µM] | . | -7%
COc1ccc(N2CSC3=C(C#N)C(c4cc(OC)c(OC)cc4OC)CC(=O)N3C2)c(OC)c1 (configuration not stated) | 10µM* | 6% | 3% | -1% | -2% | 8.9µM*
CSc1nc2c(c(=O)[nH]c(=O)n2C)n1C/C=C(\C)Cl | ? | -3% | 13% | -10%[0.074 µM] | -1% | 25µM*
S=c1[nH]ncn1NCc1ccc(Cl)cc1Cl | . | . | -6% | -24% | 0% | 1.4µM*
CCOc1ccc2nc(NC(=O)CSc3ccc(Cl)cc3)sc2c1 | -25% | 8% | 6% | -29% | 1% | -74%
CCOC(=O)c1nn(-c2ccccc2C)c(=O)c2c(N)scc12 | . | -2%[9.22 µM] | 4% | -31% | -2% | 9.5µM*
CCCCOc1ccc(-c2cn3ccccc3n2)cc1[N+](=O)[O-] | -11% | ? | -2% | -26%[10 µM] | ? | 10µM*
C/C(=N\NC(=O)c1ccccc1[N+](=O)[O-])c1ccc(Br)s1 | . | 11%[46 µM] | 22% | ? | 2% | 3%
S=c1[nH]nc(COc2ccccc2)n1/N=C/C=C/c1ccccc1 | 5µM* | -12% | 0% | 3%[10 µM] | 6% | -14%
CC(O)/C=C/c1cccc[n+]1C (configuration not stated) | -11% | 18% | 9% | -7% | -4% | 25µM*
Cn1ncc(C(N)=O)c1NC(=S)NC(=O)c1ccc(Br)o1 | . | 2%[46 µM] | 1% | -27% | 2% | 7.9µM*
SMILES | HPGD inh | LMNA splice mod | HTT aggregate | HTT cytoprotect | Luc counter | ALDH1A1 block
CCCCn1c(NC(=O)c2ccccc2)nc2ccccc21 | -13% | ? | -8%[9.22 µM] | 6% | 1% | -5%
C=CCN(C(=O)CSc1nc2[nH]ncc2c(=O)n1-c1ccccc1OC)c1ccccc1 | -2% | ? | -11% | 16%[0.074 µM] | -2% | 13µM*
COc1ccc(C(C)=O)cc1COC(=O)CCCN1C(=O)c2ccccc2C1=O | . | -6%[46 µM] | 6% | 8%[10 µM] | 0% | 3.5µM*
CCOC(=O)c1cnc2nc(SC)nn2c1N | . | 21%[46 µM] | -5% | -35% | -3% | 3%
Cc1nc2oc3c(=O)[nH]cnc3c2c2c1COC(C)(C)C2 | . | . | 19%[9.22 µM] | 18%[10 µM] | . | .
Cc1cccc(NC(=O)CSc2nc3ccc(NC(=O)COc4ccccc4F)cc3s2)c1 | . | 4%[46 µM] | . | . | . | .
CN1CCN(C(=O)c2ccc(CSc3nc4ccncc4n3Cc3ccc(F)cc3)cc2)CC1 | 16µM* | ? | -25% | . | -2% | -2%
CCOc1ccc(C(=O)NCC(c2ccc3c(c2)OCO3)N2CCN(c3ccc(F)cc3)CC2)cc1 (configuration not stated) | . | -5%[46 µM] | . | . | . | .
c1cncc(CNc2cc(-c3ccoc3)ncn2)c1 | . | -15% | . | -9% | . | ?
COc1cccc(OCCCCCCN2CCOCC2)c1 | -9% | 4% | -18%[9.22 µM] | 30% | 7% | 4µM*
O=C(Nc1nc(COc2ccccc2)cs1)C12CC3CC(CC(C3)C1)C2 | -6% | -14% | 11µM* | -125% | 19% | -9%
CN(Cc1cccnc1)C(=O)CC1C(=O)NCCN1CC(c1ccccc1)c1ccccc1 (configuration not stated) | . | . | 10%[9.22 µM] | 2%[10 µM] | -1% | -11%
COc1ccc(CNC(=O)CN(Cc2ccc(OC)cc2)C(=O)c2csnn2)cc1 | . | . | 4%[9.22 µM] | -21%[10 µM] | 0% | 2.2µM*
O=C(O)Cc1cccc2c(=O)cc(-c3ccccc3)oc12 | -5% | . | . | 3%[10 µM] | 1%[7.66 µM] | -5%[13.5 µM]
Cc1cc(Cl)cc(Cl)c1OCCOc1cccc2cccnc12 | ? | ? | ? | 4% | 18% | -4%
CCCCCCN(C(=O)CCCCCN1C(=O)NC(c2ccc(-c3ccccc3)cc2)C(C(=O)OCc2ccccc2)=C1C)C(C(=O)NCCCC)c1ccc(OCC(=O)OC)c(C(=O)OC)c1 (configuration not stated) | . | . | 8%[9.22 µM] | -18%[10 µM] | . | .
Brc1cc2c(cc1/C=N/Nc1nc(N3CCCCC3)nc(N3CCCCC3)n1)OCO2 | . | . | 13% | -60% | -2% | 1%
CCn1c(SCC(=O)N2c3ccccc3Sc3ccccc32)nc2c1c(=O)n(C)c(=O)n2C | -12% | 2% | -12% | 1%[10 µM] | -3% | 11µM*
O=C(O)c1ccccc1C(=O)NNc1ccc(Cl)cc1 | -10% | 8% | -1% | 1% | -6% | ?
O=C(NCCc1csc(-c2ccc(F)cc2)n1)c1ccc(Br)o1 | . | 11%[46 µM] | . | . | . | .

Bioassay records from PubChem BioAssay.
